# Experiments:
# [1] = target: Tyrosine-protein kinase SYK (Homo sapiens) (UniProt P43405); conditions: at 10 µM
# [2] = target: T1, Mitogen-activated protein kinase kinase kinase 7 (Homo sapiens) (UniProt O43318); conditions: at 10 µM
# T1 sequence (whole entry): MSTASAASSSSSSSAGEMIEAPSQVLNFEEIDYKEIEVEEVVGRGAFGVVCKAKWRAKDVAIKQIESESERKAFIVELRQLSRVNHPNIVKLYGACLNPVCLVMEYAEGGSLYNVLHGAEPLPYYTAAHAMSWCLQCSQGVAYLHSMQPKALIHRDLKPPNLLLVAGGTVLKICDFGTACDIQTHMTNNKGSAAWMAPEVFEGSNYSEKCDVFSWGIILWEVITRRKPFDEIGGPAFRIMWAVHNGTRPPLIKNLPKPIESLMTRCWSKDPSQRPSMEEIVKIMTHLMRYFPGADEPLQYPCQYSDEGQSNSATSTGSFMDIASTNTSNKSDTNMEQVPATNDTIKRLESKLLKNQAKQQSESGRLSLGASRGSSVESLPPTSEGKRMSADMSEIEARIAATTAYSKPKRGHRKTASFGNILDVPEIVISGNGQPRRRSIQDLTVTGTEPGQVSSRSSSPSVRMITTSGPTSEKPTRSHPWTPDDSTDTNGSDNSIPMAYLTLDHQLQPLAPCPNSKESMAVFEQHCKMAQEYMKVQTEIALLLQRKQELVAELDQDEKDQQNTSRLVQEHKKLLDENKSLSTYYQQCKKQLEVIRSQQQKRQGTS
# [3] = target: T2, Serine/threonine-protein kinase TAO1 (Homo sapiens) (UniProt Q7L7X3); conditions: at 1 µM
# T2 sequence (whole entry): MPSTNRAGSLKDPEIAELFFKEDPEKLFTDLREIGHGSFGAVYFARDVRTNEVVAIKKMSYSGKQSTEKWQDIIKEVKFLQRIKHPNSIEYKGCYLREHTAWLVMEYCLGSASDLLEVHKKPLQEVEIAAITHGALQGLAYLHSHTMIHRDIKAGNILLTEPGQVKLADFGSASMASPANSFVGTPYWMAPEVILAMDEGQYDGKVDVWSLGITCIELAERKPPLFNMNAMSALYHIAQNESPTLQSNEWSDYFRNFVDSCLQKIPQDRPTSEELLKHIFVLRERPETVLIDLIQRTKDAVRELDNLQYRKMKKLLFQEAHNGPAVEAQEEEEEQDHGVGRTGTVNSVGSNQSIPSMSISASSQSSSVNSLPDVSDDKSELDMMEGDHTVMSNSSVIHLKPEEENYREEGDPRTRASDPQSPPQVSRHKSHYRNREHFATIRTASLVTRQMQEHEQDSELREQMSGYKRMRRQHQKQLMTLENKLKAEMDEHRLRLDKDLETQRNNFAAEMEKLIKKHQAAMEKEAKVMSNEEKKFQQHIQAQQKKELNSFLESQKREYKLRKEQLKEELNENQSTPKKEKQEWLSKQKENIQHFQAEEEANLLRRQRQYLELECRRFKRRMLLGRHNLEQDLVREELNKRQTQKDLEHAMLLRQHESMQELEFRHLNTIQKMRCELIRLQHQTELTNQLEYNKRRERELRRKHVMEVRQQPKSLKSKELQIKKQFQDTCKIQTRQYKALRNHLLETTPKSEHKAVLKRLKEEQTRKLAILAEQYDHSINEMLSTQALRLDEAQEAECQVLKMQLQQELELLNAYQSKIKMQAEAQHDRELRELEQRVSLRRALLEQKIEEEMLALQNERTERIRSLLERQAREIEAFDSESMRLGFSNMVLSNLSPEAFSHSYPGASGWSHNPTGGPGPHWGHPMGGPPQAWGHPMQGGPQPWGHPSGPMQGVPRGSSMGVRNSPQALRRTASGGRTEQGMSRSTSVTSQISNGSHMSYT
# [4] = target: T2, Serine/threonine-protein kinase TAO1 (Homo sapiens); conditions: at 10 µM
# [5] = target: T3, Serine/threonine-protein kinase TAO2 (Homo sapiens) (UniProt Q9UL54); conditions: at 1 µM
# T3 sequence (whole entry): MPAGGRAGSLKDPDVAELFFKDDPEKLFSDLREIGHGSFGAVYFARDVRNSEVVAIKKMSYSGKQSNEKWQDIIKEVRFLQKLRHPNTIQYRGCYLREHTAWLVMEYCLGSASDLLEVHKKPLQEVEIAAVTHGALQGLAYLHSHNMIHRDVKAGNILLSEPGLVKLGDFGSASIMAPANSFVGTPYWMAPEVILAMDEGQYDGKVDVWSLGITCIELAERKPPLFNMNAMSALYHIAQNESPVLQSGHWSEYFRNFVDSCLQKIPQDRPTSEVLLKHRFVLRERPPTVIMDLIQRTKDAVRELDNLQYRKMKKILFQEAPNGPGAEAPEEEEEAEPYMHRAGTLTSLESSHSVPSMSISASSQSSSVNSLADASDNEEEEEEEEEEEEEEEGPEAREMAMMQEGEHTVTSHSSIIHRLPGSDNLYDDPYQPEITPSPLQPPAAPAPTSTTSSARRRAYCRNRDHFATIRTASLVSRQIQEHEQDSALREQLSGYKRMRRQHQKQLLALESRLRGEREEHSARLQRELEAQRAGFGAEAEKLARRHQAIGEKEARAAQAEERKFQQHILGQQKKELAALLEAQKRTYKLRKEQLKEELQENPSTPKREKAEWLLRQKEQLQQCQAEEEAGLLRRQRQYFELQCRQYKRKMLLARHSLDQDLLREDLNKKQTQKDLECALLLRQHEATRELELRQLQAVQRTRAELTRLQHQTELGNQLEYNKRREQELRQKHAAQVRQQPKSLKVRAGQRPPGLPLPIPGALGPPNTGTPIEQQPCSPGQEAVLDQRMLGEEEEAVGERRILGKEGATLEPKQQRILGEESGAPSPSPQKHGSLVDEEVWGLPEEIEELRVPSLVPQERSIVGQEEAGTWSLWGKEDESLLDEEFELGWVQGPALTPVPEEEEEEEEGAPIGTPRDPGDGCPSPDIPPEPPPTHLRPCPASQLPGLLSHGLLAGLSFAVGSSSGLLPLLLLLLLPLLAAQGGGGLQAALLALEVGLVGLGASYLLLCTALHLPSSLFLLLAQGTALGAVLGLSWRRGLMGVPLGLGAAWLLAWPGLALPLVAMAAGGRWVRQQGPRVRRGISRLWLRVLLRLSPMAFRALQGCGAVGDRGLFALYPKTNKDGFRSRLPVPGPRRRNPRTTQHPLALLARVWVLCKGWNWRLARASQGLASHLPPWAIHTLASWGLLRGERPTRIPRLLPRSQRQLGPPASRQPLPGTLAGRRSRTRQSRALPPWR
# [6] = target: T3, Serine/threonine-protein kinase TAO2 (Homo sapiens); conditions: at 10 µM
# [7] = target: T4, Serine/threonine-protein kinase TAO3 (Homo sapiens) (UniProt Q9H2K8); conditions: at 1 µM
# T4 sequence (whole entry): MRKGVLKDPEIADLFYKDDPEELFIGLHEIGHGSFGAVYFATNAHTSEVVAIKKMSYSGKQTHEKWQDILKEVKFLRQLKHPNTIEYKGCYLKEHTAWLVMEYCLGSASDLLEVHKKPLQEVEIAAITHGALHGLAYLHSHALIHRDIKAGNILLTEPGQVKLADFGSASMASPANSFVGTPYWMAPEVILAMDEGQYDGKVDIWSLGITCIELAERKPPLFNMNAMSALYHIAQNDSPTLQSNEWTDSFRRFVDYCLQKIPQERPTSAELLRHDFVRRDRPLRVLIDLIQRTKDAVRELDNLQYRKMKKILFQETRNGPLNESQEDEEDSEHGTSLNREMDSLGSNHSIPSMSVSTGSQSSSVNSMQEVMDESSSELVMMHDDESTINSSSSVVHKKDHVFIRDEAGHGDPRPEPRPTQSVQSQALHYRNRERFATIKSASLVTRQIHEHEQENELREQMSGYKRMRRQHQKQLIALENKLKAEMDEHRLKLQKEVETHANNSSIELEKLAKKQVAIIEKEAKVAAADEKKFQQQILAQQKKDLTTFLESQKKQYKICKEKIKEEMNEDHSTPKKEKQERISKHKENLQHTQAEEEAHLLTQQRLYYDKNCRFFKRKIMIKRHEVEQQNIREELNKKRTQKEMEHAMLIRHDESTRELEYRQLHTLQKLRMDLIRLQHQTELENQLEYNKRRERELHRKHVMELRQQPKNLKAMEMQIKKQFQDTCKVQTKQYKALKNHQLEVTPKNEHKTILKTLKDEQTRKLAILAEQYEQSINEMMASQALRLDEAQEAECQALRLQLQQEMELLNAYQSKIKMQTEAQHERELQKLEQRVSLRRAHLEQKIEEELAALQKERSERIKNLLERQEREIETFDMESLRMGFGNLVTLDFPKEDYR
smiles,measurement,setting,value
c1ccc(-c2cnc(Nc3ccc(OCCN4CCCC4)cc3)s2)cc1,residual activity,[1],72%
same,residual activity,[2],74%
same,residual activity,[3],82%
same,residual activity,[4],28%
same,residual activity,[5],81%
same,residual activity,[6],21%
same,residual activity,[7],82%

# From ChEMBL document CHEMBL2218924, “A broad activity screen in support of a chemogenomic map for kinase signalling research and drug discovery” (Biochem J, 2013)
